This is a sample that favours compounds with a hit; in the whole collection about 2.9% have one here.
GLP1R inv ag = inverse agonists of human GLP-1 receptor; AID 624417; HEK293 GLP-1R CRE-luciferase, luminescence, 24 h; GLP-1R form is constitutively active; Potency, µM (highest dose often 38.3 µM), inactives show at the top dose activity change, negative = inhibition, usual class: inhibitors; 1.6% of 410,000 active; note: potency is the fitted concentration of half-maximal effect; % is set by controls: 0 for no effect and ±100 for the full control effect; nearly all actives have a fitted effect of over 55% in size
Target sequence (P43220 whole entry, looked up): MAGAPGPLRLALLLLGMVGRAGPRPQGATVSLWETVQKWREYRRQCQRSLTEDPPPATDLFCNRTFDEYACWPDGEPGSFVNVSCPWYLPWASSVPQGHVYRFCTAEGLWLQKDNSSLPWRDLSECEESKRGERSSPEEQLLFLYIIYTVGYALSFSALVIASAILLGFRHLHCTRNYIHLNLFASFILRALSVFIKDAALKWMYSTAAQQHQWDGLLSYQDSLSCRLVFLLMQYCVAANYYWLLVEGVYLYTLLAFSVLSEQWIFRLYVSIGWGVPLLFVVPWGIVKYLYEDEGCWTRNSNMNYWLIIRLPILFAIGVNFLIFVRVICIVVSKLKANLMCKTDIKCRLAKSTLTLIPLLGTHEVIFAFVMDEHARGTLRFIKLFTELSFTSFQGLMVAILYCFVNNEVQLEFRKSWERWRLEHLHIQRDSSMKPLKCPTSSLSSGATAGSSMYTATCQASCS
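Stable HEK293 clone (constitutively active GLP-1R + cAMP-response luciferase); 200 cells/uL plated, 12 h pre-culture, compound 24 hr, 37 deg C/5% CO2; detection reagent 12 min RT; luminescence.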
HEK293 tox = cytotoxicity counter-screen for GLP-1 receptor inverse agonists | HEK293 cAMP-luciferase reporter cells, luminescence, 24 h | Potency, µM (doses to about 38.3 µM), inactives show at the highest dose activity change, negative = inhibition, most hits filed as inhibitors | 0.13% of 410,000 active;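 note: loss of luciferase light is scored as toxicity; potency is the fitted concentration of half-maximal effect; % is set by controls: 0 for no effect and ±100 for the full control effect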
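Luminescence readout: signal drop marks cytotoxicity. Plated cells grew 12 h at 37 °C, 5% CO2, received 23 nL compound for 24 h, then got luciferase reagent, read after 12 min at RT.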
LDHA block = inhibitors of human lactate dehydrogenase A | purified LDHA, NADH/diaphorase-resazurin fluorescence; stronger effect = lower value | activity change, % (values are at about 110 or 230 µM) | 0.15% of 480,000 active | AID 1347041; in the data active = activity change below about -30%; inconclusive = mostly about -25% to -30%;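 note: plate controls were DMSO wells for no effect and wells without enzyme for full effect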
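LDH5 2 nM; NADH 0.06 mM, pyruvate 0.2 mM; 200 mM Tris pH 7.4, EDTA, Tween-20; 5 min RT. Detection: diaphorase 0.133 mg/mL + resazurin 37 µM, fluorescence ex540/em590 at 0 and 20 min; normalized to enzyme-free and DMSO wells.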
p53 reactivator = mutant p53 re-activation in reporter cells; H1299 p53-A138V BP100-luciferase reporter, luminescence, 24 h; Potency, µM (highest dose often 92.2 µM), without a hit: at the top dose activity change, positive = activation, usual class: activators; 0.063% of 320,000 active; AID 504706; note: potency is the fitted concentration of half-maximal effect; % of control where 0% means no effect; nearly all actives have a fitted effect of over 45% in size
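H1299 (p53-null), stable ts p53-A138V + BP100-Luc; 1000 cells/well, Opti-MEM/10% FBS; cpd 4 pt, 1:5; 24 h, 37 deg C, 5% CO2; detection reagent 10 min RT; luminescence.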
ClpP mod = qHTS Assay for Activators of ClpP. ATP-dependent Clp protease proteolytic subunit (Bacillus subtilis (strain 168)), P80244. purified B. subtilis ClpP, FRET peptide cleavage, 20 min. Potency, µM (doses to about 57.5 µM), for the others: at the top dose activity change, negative = active. 1.9% of 340,000 active. AID 651965, 2013; active = well fitted falling curve with a large enough effect; inconclusive = small, poorly fitted or top-dose-only effect; inactive = no such curve, though single readings can be large or run the other way; note: potency is the fitted concentration of half-maximal effect; the source files actives as falling curves though it sought activators and does not explain the sign; nearly all actives have a fitted effect of over 65% in size
Target sequence (P80244 whole entry, looked up): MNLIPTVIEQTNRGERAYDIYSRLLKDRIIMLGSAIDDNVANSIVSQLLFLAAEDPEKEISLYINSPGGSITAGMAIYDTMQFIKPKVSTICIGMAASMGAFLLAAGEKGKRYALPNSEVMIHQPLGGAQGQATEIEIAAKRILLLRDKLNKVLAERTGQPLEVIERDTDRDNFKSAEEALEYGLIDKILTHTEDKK
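Purified B. subtilis ClpP, 10 microg/mL final in Tris/HCl pH8 with KCl, BSA, glycerol and Tween-20, cleaved an Abz/nitrotyrosine-quenched decapeptide. Fluorescence (ex 320, em 430) was read at 0 and 20 min at room temperature. Delta was normalized to 5.8 microM ADEP and DMSO/no-enzyme controls.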
GLP1R ag = activates the human GLP-1 receptor; P43220; HEK293 GLP-1R CRE-luciferase, luminescence, 4-6 h; cells express a hypersensitive GLP-1R form; Potency, µM (doses to about 45.6 µM), for the others: top-dose activation, hits mostly activators; 0.007% of 380,000 active; AID 624172; note: potency is the fitted concentration of half-maximal effect; % of control where 0% means no effect
Numbers without * were called inactive; ? = inconclusive; . = no result shown. Unless noted, calls come from the whole dose curve; as a rule, active = well fitted curve in the direction sought with a large enough effect; inconclusive = small, poorly fitted or top-dose-only effect, or another doubt; inactive = no such curve, though single readings can be large; an effect the other way counts as inactive or inconclusive.

SMILES | GLP1R inv ag | HEK293 tox | LDHA block | p53 reactivator | ClpP mod | GLP1R ag
CN(CC(=O)Nc1ccc(Cl)cc1)CC(=O)Nc1sc2c(c1C(N)=O)CCC2 | 4µM* | -53% | -2 | . | -9% | 2%
Cc1cccc(C)c1OCCNC(=O)OCc1ccccc1 | 11µM* | -8% | 1 | 9% | 0% | 9%
O=C(NCc1nc2ccccc2[nH]1)C1=C[C@H](C2CC2)C[C@H](OCCCCO)O1 | 30% | 0% | -6 | -5% | 0% | 21%
CC(NC(=O)c1cnccn1)c1ccccc1 (centres undefined) | . | . | 11 | . | . | .
Cc1cc(OCCN2CCC(Cc3ccccc3)CC2)ccc1[N+](=O)[O-] | 11µM* | ? | -9 | . | . | -5%
CC(=O)c1cnn(-c2ccc(Cl)cc2)c1C | 1% | 5% | -6 | -1% | . | 6%
CCOC(=O)C1=C(NC(=S)NC(=O)c2ccccc2)c2ccccc2CC1C(C)C (centres undefined) | 3.2µM* | ? | -2 | 0% | 4% | 5%
COc1ccc(S(=O)(=O)NCCN2CCCCC2)cc1F | . | . | -6 | . | . | .
O=C(CN1CCC2(CC1)OCCO2)c1ccc2cc[nH]c2c1 | 0% | 1% | -8 | 1% | 32µM* | -6%
N/C(=N\OC(=O)c1ccccc1)c1ccccn1 | ? | -13% | -3 | -8% | . | -8%
COc1ccccc1CC(=O)NC1CC1 | 1% | 2% | -5 | 2% | 0% | -10%
O=C(O)/C=C\C(=O)Nc1ccccc1C(=O)NCc1ccccc1 | ? | 2% | 2 | 2% | 4µM* | 11%
Cc1ccc(Nc2c(-c3c[nH]c4ccccc34)nc3ccccn23)cc1 | ? | -1% | -1 | . | 4% | .
CC1CCCN(S(=O)(=O)c2cc(C(=O)NCCc3ccccc3)n(C)c2)C1 (centres undefined) | ? | 1% | -3 | . | 1% | 1%
CCN1c2ccccc2-n2cccc2C12CCN(C(=O)Nc1ccccc1Br)CC2 | 10µM* | 0% | -3 | . | -19% | .
FC(F)(F)COc1cc(-c2nnc(SCc3ccccc3)n2Cc2ccco2)cc(OCC(F)(F)F)n1 | 10µM* | 5% | 1 | 0% | -1% | 13%
CCCNC(=O)C/C(C)=N/NC(=O)C(=O)Nc1ccccn1 | 15% | 3% | 2 | 4% | 0% | -1%
CC(=O)n1cc(N(C(=O)CCl)c2ccccc2)c2ccccc21 | 3.5µM* | ? | 0 | -17% | . | 1%
CCOC(=O)c1c(NC(=O)/C=C/C(=O)O)sc(C)c1-c1ccc(Cl)cc1 | 5µM* | ? | -5 | -10% | 0% | -5%
Cc1ccc(S(=O)(=O)N2CCC(C(=O)NCCCn3ccnc3)CC2)cc1 | -27% | -5% | -3 | 19% | 16µM* | -9%
CC12CCC(=O)N1C(C(=O)OCC(=O)Nc1cccc(Br)c1)CS2 (centres undefined) | 1% | 3% | 0 | 1% | . | -4%
Cc1nc2ccn(Cc3cccnc3)c(=O)c2cc1C(=O)NCc1ccc(Cl)cc1 | -31% | 0% | -2 | . | 13µM* | .
c1ccc2c(c1)OCc1cn[nH]c1-2 | 3% | 1% | -11 | 2% | -2% | 4%
NS(=O)(=O)c1ccc(CCNC(=O)C2CCN(S(=O)(=O)c3ccccc3)CC2)cc1 | 23% | 0% | -10 | -1% | 28µM* | 0%
Clc1ccccc1Cn1c(/C=C/c2ccco2)nc2ccccc21 | ? | 7% | -2 | 26% | 28µM* | 1%
SMILES | GLP1R inv ag | HEK293 tox | LDHA block | p53 reactivator | ClpP mod | GLP1R ag
O=c1nc2n(Cc3ccccc3)c3ccccc3cc-2c(=O)[nH]1 | . | . | . | -10% | . | .
COc1ccc(CCNC(=O)CSc2nnnn2C)cc1OC | 3% | 4% | -6 | 1% | -1% | -4%
Cc1ccc(OCCC(=O)NNC(=O)c2nn(C)c(=O)c3ccccc23)cc1 | -28% | -13% | -7 | -1% | -2% | -34%
CC(=O)c1cccc(NC(=O)CSc2ccc(-c3ccc4c(c3)OCO4)nn2)c1 | 8% | -21% | -2 | 18% | 2% | -1%
COc1ccc(C(=O)NCc2nnc(SCC(=O)N3CCCCC3)o2)cc1 | 4% | -12% | -12 | -5% | . | 1%
CCOc1ccc(CNc2ccccc2)cc1 | . | . | 18 | . | . | .
c1ccc(COc2ccc(OCCCCN3CCCC3)cc2)cc1 | 11µM* | -18% | -14 | 11µM* | -1% | -7%
COc1ccccc1N1CCN(C(C)C(=O)N2CC(C)OC(C)C2)CC1 (centres undefined) | -23% | -7% | -39* | 2% | . | 0%
CC(=O)OC1C2CCC1C([N+]1(C)CCCCC1)CC2 (centres undefined) | 12% | 20% | -34* | -2% | . | 3%
C[C@H]1CN([C@@H](C)CO)C(=O)Cc2cc(NC(=O)CCN3CCOCC3)ccc2O[C@@H]1CN(C)Cc1ccc(Oc2ccccc2)cc1 | ? | -11% | -1 | -2% | -4% | -3%
N#Cc1c(N)sc2c1CCN(CCc1ccccc1)C2 | 2% | 52% | -4 | -3% | 22µM* | -7%
Cc1nc2nc(-c3ccccc3)[nH]n2c(=O)c1Cc1ccccc1 | 2% | -2% | 0 | 18% | ? | -12%
CCC(COC)NCc1cn(-c2ccc(OC)cc2)nc1-c1cccc(F)c1 (centres undefined) | 4.5µM* | ? | -1 | -3% | 4% | 4%
COc1ccc(CNC(=S)NC(C)CCc2ccccc2)cc1 (centres undefined) | 10µM* | ? | -3 | 23% | 0% | -1%
CN(C)C(=O)CSc1nnc(-c2ccco2)n1-c1ccccc1 | 26% | -4% | 0 | . | 1% | -5%
COc1cccc(NC(=O)C(Oc2ccc(S(=O)(=O)N3CCOCC3)cc2)c2ccccc2)c1 (centres undefined) | . | . | -1 | . | . | .
COc1cc(NC(=O)[C@@H]2O[C@H](CO)[C@@H](O)[C@H]2O)cc(OC)c1OC | 23% | 5% | 5 | . | -2% | 5%
O=C1CCSc2ccc3ccccc3c21 | . | . | 0 | . | . | .
CC(NC=O)C(=O)O (centres undefined) | . | . | 4 | . | . | .
NS(=O)(=O)c1ccc(CCNCc2ccccc2OCc2ccc(Cl)cc2)cc1 | 7.9µM* | -29% | -3 | 10% | . | -5%
CNC(=O)c1cc2cc(OC)ccc2n1CCN(C)C | 12% | -7% | 7 | 6% | ? | -12%
